Mac1 fbg enh – increases human CD11b/CD18 adhesion to fibrinogen. 93,000 tested, 0.07% active. K562 CD11b/CD18 adhesion to fibrinogen, ATPlite luminescence. P05107+P11215. AID 1499. activation, % at 10 µM;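 active = 10 µM primary screen giving 50% or more activity, confirmed by 40% or more on retest at that dose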
E coli WT exp – growth inhibitors of E. coli BW25113 wild type | growth inhibition, % at 100 µM | AID 710 | 98,000 tested, 0.15% active | OD600 absorbance;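 active = growth inhibition above about 50% at one test dose, limit read from the data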;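 note: growth measured after 20 h incubation at 37 °C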
CD11b adhes inh – blocks human CD11b/CD18 adhesion to fibrinogen; K562 CD11b/CD18 adhesion to fibrinogen, ATPlite luminescence; Mn2+ added to activate the integrin; inhibition, % at 10 µM; 93,000 tested, 0.54% active; AID 1497;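 active = primary inhibition of 50% or more at 10 µM, then 40% or more on retest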
Cav32 inh – blocks human Cav3.2 T-type calcium channel. O95180. Cav3.2-expressing cells, Fluo-4 calcium fluorescence FDSS; stronger effect = lower value. B-score at 10 µM. 100,000 tested, 4% active;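 active = single-dose well whose peak fluorescence ratio is a statistical outlier from its plate by either plate-standardised score or position-corrected B-score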
Of the large screens only hits and unclear results are named; the others gave an inactive call. Shown is part of a subset that was picked to be rich in hits.

Cc1c(C(=O)NCCC2=CCCCC2)oc2ccc(S(=O)(=O)N3CCC4(CC3)OCCO4)cc12	Cav32 inh -5.6
Cc1cccc(N2CCN(C(=O)c3ccc(CS(=O)(=O)c4ccccc4C)o3)CC2C)c1 (centres undefined)	Cav32 inh -5.74
COc1ccc(OC)c(C(c2nnnn2C2CCCC2)N2CCN(c3ccc(F)cc3)CC2)c1 (centres undefined)	Cav32 inh -9.4
COc1ccc(C(c2nnnn2C2CCCC2)N2CCN(c3ccccc3)CC2)cc1 (centres undefined)	Cav32 inh -5.2 (no result: Mac1 fbg enh, E coli WT exp, CD11b adhes inh)
COc1ccc(-n2c(Cc3cccn3C)nnc2SCC(=O)Nc2ccccc2OC)cc1	Cav32 inh -2.7
Cc1ccc2nc(SCC(=O)Nc3ccc4sc(C)nc4c3)c(C#N)cc2c1	none
O=C(COc1cccc2ccccc12)N/N=C/c1ccc(Sc2nc3ccccc3s2)o1	none
CCOC(=O)C1CCCN(S(=O)(=O)c2ccc(OC)c3ccccc23)C1 (centres undefined)	Cav32 inh -4 (no result: CD11b adhes inh)
COc1ccc(OCCNc2cc(N3CCCCC3)ccc2[N+](=O)[O-])cc1	none (no result: Mac1 fbg enh, CD11b adhes inh, Cav32 inh)
CCn1c(NCc2cc(OC)ccc2OC)nc2ccccc21	none
CCSC1=C(C#N)C(c2ccccc2Cl)C(C(=O)c2cccs2)C(O)(C(F)(F)F)N1 (centres undefined)	Cav32 inh -9.2
CCCCNc1nc(-c2ccccc2)cc(C(F)(F)F)c1C(N)=O	none (no result: Mac1 fbg enh, E coli WT exp, CD11b adhes inh)
Fc1ccccc1CSc1nc2ccccc2[nH]1	none (no result: Cav32 inh)
CC1(C)Cc2c(sc3c2c(=N)n(Cc2ccco2)c(=O)n3CC(=O)Nc2ccccc2)CO1	none
COc1ccc(C(c2nnnn2Cc2ccccc2)N2CCN(c3ccccc3)CC2)cc1 (centres undefined)	Cav32 inh -4.5 (no result: E coli WT exp)
COc1ccc(/C(O)=C/C(=O)C(=O)NNC(=O)C(O)(c2ccccc2)c2ccccc2)cc1	Cav32 inh -9.7
CCOc1ccc(NC(=O)CN2CCN(CC(=O)Nc3ccc(Cl)c(C(F)(F)F)c3)CC2)cc1	Cav32 inh -6.2
CCN1C(=O)/C(=C/c2ccc(C)o2)N(C)C1=S	none (no result: E coli WT exp, Cav32 inh)
CCC(C)(C)NC(=O)C(c1ccc(F)cc1)N(Cc1ccco1)C(=O)CCC(=O)Nc1ccccn1 (centres undefined)	Cav32 inh -8.8
Cc1ccsc1C(=O)Nc1nnc(-c2ccco2)o1	E coli WT exp 85
Cc1c(C(=O)N2CCCCC2)oc2ccc(S(=O)(=O)N3CC(C)CC(C)C3)cc12 (centres undefined)	none (no result: Cav32 inh)
O=C(NC1CCCCC1)C(c1ccccc1)N(Cc1ccc2c(c1)OCO2)C(=O)c1cnsn1 (centres undefined)	Cav32 inh -7.5 (no result: Mac1 fbg enh, E coli WT exp, CD11b adhes inh)
O=c1c(-c2ccnn2-c2cccc(Cl)c2)cnc2n1CCS2	none
c1ccc(CN2CCN(C(c3ccccc3)c3nnnn3Cc3ccccc3)CC2)cc1 (centres undefined)	none (no result: Mac1 fbg enh, E coli WT exp, CD11b adhes inh)
O=C(Cc1cccs1)N(Cc1cccs1)C1(C(=O)NC2CCCC2)CCCCC1	Cav32 inh -8.4
O=C(Oc1ccccc1C(=O)N1CCOCC1)c1cccc(Br)c1	none
O=C(Cc1cccs1)N(Cc1ccco1)C1(C(=O)NC2CCCCC2)CCCCC1	Cav32 inh -7.1
CN(C)c1nc2c(c(=O)n(C)c(=O)n2C)n1Cc1ccccc1	none
CCN(CC)S(=O)(=O)c1ccc2oc(C(=O)NCCCN3CCOCC3)c(C)c2c1	none
COCc1cc(C)nc(OCC(=O)N/N=C/c2cccc(OC)c2)c1C#N	none
Cc1ccc(C)c(S(=O)(=O)NCc2ccc(C(=O)N3CCN(C)CC3)cc2)c1	none (no result: CD11b adhes inh)
CCOc1ccc(-c2cc3nc(C4CCN(C(=O)OC(C)(C)C)CC4)c(C(=O)O)cn3n2)cc1	none
Cn1c(=O)c2c(nc(CN3CCN(Cc4ccccc4)CC3)n2Cc2cccc(Cl)c2)n(C)c1=O	none (no result: E coli WT exp)
COC(=O)C1=C(N)c2ccccc2C1(C#N)c1ccccc1 (centres undefined)	Cav32 inh -9.02
N#CCC(=O)N/N=C/c1ccc(Sc2nc3ccccc3s2)o1	Cav32 inh -5.3 (no result: Mac1 fbg enh, CD11b adhes inh)
Cc1nc2ccccc2c(=O)n1/N=C/c1ccccc1	none (no result: Mac1 fbg enh, CD11b adhes inh)
COc1ccc(-n2c(Cc3cccn3C)nnc2SCC(=O)Nc2cc(Cl)ccc2OC)cc1	Cav32 inh -7.5
Cc1cc(N2CCN(c3ccccc3)CC2)n2cc(-c3ccccc3)nc2n1	none (no result: Mac1 fbg enh, CD11b adhes inh)
O=C(c1ccccc1)N1CC(COc2ccccc2)OC(c2ccco2)O1 (centres undefined)	Cav32 inh -4 (no result: Mac1 fbg enh, CD11b adhes inh)
COc1ccccc1NC(=O)C1=C(C)Nc2nc(-c3ccccc3)nn2C1c1ccccn1 (centres undefined)	Cav32 inh -7.6
CCC(C)(C)NC(=O)C(c1ccc(C)cc1)N(Cc1ccco1)C(=O)CCC(=O)Nc1nccs1 (centres undefined)	Cav32 inh -4.8
Cc1ccc(NC(=O)CSc2nccn2Cc2ccccc2)cc1C	Cav32 inh -8
O=C(NC1CCCCC1)N1CCCc2ccccc21	none
C=CCn1c(SCc2c(C(=O)OC)sc(N)c2C(=O)OC)nnc1-c1ccc(Br)cc1	Cav32 inh -4.6
O=C(NCc1ccccc1Cl)c1cccc(C(F)(F)F)c1	none (no result: E coli WT exp, Cav32 inh)
Cc1ccc(OCCNC(=O)/C=C/c2ccc([N+](=O)[O-])cc2)cc1C	none (no result: Mac1 fbg enh, CD11b adhes inh)
Cc1ccccc1Cn1cc(NC(=O)c2noc3c2CC(C(C)(C)C)CC3)cn1 (centres undefined)	none
Cc1ccc(/C=C/C(=O)O)cc1S(=O)(=O)N(CCO)CCO	none (no result: Mac1 fbg enh, E coli WT exp, CD11b adhes inh)
COc1cccc(COc2ccc3c(C)c(Cc4ccccc4)c(=O)oc3c2)c1	Cav32 inh -3.7 (no result: Mac1 fbg enh, E coli WT exp, CD11b adhes inh)
COc1ccc(C(c2nnnn2Cc2ccccc2)N2CCN(c3nc4ccccc4s3)CC2)cc1 (centres undefined)	Cav32 inh -4.8
COCC(=O)N/N=C/c1ccc(Sc2nc3ccccc3s2)o1	none
CC(C)CN1C(=O)c2ccc(C(=O)Nc3nccs3)cc2C1=O	none (no result: Cav32 inh)
COc1ccc(C(CC(=O)O)NS(=O)(=O)c2ccc(C)cc2)cc1 (centres undefined)	CD11b adhes inh 51
COC(=O)c1ccc(N2CCCCC2)c(NS(=O)(=O)c2ccc(C)cc2)c1	Cav32 inh -3.75
N[C@@H](CO)c1nnc([C@H](CCC(=O)O)NC(=O)C2CCNCC2)o1	none (no result: Mac1 fbg enh, E coli WT exp, CD11b adhes inh)
COc1cccc(OCCNc2cc(N3CCCCC3)ccc2[N+](=O)[O-])c1	Cav32 inh -4.1
CCN1CCN(c2ccc(NC(=O)c3cccc(OCc4ccccc4)c3)cc2)CC1	none
COc1ccccc1OCC(=O)N(Cc1nc(-c2ccc(Cl)cc2)no1)C(C)C	Cav32 inh -5.02
Cn1c(N2CCOCC2)nc2c1c(=O)n(Cc1ccc(Cl)cc1)c(=O)n2C	none (no result: Mac1 fbg enh, E coli WT exp, CD11b adhes inh)
Cc1ccc(CCNC(=O)C2CCCN(c3nc4ccccc4o3)C2)cc1 (centres undefined)	none
COc1ccc(S(=O)(=O)NCCSCc2ccco2)cc1Cl	Cav32 inh -6
CC1Cc2ccccc2N1C(=O)CSc1nnc(Cc2ccccc2)n1CCc1ccccc1 (centres undefined)	none (no result: Cav32 inh)
O=C(/C=C/c1ccc([N+](=O)[O-])cc1)NCCSc1ccccc1	Cav32 inh -3.8
COC(=O)c1cc(NC(=O)c2cccc(C(F)(F)F)c2)c(=O)oc1C/C=N/OCc1cccc(Cl)c1Cl	Cav32 inh -4.6
CC(C)(C)c1nnc2sc(SCCN3C(=O)c4ccccc4C3=O)nn2c1=O	none

High-throughput results deposited in PubChem by several laboratories.
